{"source": "PubChem BioAssay (Tox21)", "note": "Several values for one entry are separate records, joined by “and”; a condition that tells them apart may be missing. Identical values can stand only once. Values without a mark were called inactive. Results filed as inconclusive are left out. Activity calls are given as the source filed them. Unless noted, the call rests on the fitted dose curve; in most records, active means well fitted cell-killing curve with a large enough effect in the repeat runs; inconclusive means weak or mixed curves, or effect the other way; inactive means flat fitted curve, though single readings scatter. On the % scale 0 is the no-effect control and ±100 the full control effect.", "data": [{"target": "Thyrotropin-releasing hormone receptor (Homo sapiens) (UniProt P34981)", "sequence (P34981 whole entry, looked up)": "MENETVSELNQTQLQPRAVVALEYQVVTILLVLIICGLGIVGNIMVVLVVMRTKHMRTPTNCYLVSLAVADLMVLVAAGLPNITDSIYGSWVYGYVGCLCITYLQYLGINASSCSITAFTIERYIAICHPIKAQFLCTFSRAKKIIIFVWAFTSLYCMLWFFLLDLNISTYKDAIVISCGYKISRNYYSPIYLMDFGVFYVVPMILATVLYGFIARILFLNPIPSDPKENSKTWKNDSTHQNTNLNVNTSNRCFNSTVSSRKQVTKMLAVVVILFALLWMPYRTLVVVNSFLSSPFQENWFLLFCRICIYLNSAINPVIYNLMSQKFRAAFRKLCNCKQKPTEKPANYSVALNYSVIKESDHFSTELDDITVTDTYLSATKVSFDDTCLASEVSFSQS", "assay": "qHTS assay to identify small molecule agonists of the thyrotropin-releasing hormone receptor (TRHR) signaling pathway (AID 1346891; calls by dose curve;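 further: HEK293 cells expressing TRHR with calcium dye readout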)", "conditions": "TRHR-HEK293 calcium fluorescence, agonist mode; series mostly up to 57.6 µM; activation: at the top concentration", "outline": "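Overnight-plated (18 h, 37 °C, 5% CO2) TRHR-Hek293 cells; 2 h calcium dye at 37 °C; compound in DMSO; 3-min kinetic fluorescence read.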", "values": [{"smiles": "C1CC(COCC2CO2)CCC1COCC1CO1", "note": "(stereo not given)", "activation": "0.375%"}, {"smiles": "O=C1C=CC(=O)N1c1ccccc1", "activation": "12.4%"}, {"smiles": "CC(C)N=C(N)/N=C(\\N)Nc1ccc(Cl)cc1", "activation": "-0.174% [at 26.5 µM]"}, {"smiles": "Clc1ccccc1CN1CCc2sccc2C1", "activation": "-0.0845% [at 26.5 µM]"}, {"smiles": "CCCCOC(=O)C(C)CC", "note": "(stereo not given)", "activation": "0.0188%"}, {"smiles": "CC1CCCCN1CCCOC(=O)c1ccc(OC2CCCCC2)cc1", "note": "(stereo not given)", "activation": "3.13% [at 26.5 µM]"}, {"smiles": "CCC(C)c1cc([N+](=O)[O-])cc([N+](=O)[O-])c1OC(=O)OC(C)C", "note": "(stereo not given)", "activation": "0.432%"}, {"smiles": "COc1cccc(CCc2ccccc2OCC(CN(C)C)OC(=O)CCC(=O)O)c1", "note": "(stereo not given)", "activation": "0.112% [at 26.5 µM]"}, {"smiles": "Oc1ccc(-c2ccc(O)cc2)cc1", "activation": "-0.215%"}, {"smiles": "CCN(CC)c1ccc(N)cc1", "activation": "-0.114%"}, {"smiles": "CNCC[C@H](Oc1cccc2ccccc12)c1cccs1", "activation": "15.7% [at 26.5 µM]"}, {"smiles": "CCc1ccc(O)c(C(C)(C)C)c1", "activation": "-0.227%"}, {"smiles": "CC(=O)Nc1ccc(O)cc1", "Potency": "inactive"}, {"smiles": "CCN(CC)CCOc1ccc(C(O)(Cc2ccc(Cl)cc2)c2ccc(C)cc2)cc1", "note": "(stereo not given)", "activation": "16% [at 26.5 µM]"}, {"smiles": "CS(C)(=O)=O", "activation": "-0.44%"}, {"smiles": "CN(Cc1cc(Br)cc(Br)c1N)C1CCCCC1", "activation": "0.293% [at 26.5 µM]"}, {"smiles": "Cc1cccc(C)c1NC(=O)CN1CCN(CCCC(c2ccc(F)cc2)c2ccc(F)cc2)CC1", "activation": "-1.05% [at 26.5 µM]"}]}, {"tested_on": "not listed separately", "assay": "Human pregnane X receptor (PXR) small molecule agonists, qHTS cell viability counter screen (AID 1346977); further: nearly all actives have a fitted effect of over 50% in size; further: potency means the concentration at half of the fitted maximal effect", "conditions": "PXR-Luc HepG2 viability, CellTiter-Fluor, 24 h; series mostly up to 92.4 µM; activity change, negative = cytotoxicity: at the top concentration", "outline": "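After a 5hr pre-incubation, PXR-Luc HepG2 cells received compounds plus positive control in DMSO and were kept 24hr at 37C. Cell viability was quantified by fluorescence from CellTiter-Fluor added for the final hour.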", "values": [{"smiles": "CCC1(c2cnc[nH]2)Cc2ccccc2C1", "activity change, negative = cytotoxicity": "-11.4% [at 42.5 µM]"}, {"smiles": "C1CC(COCC2CO2)CCC1COCC1CO1", "note": "(stereo not given)", "activity change, negative = cytotoxicity": "-6.66%"}, {"smiles": "C=CC(C)C#N", "note": "(stereo not given)", "activity change, negative = cytotoxicity": "0.559%"}, {"smiles": "O=C1C=CC(=O)N1c1ccccc1", "Potency": "48.6 µM (active)"}, {"smiles": "Clc1ccccc1CN1CCc2sccc2C1", "activity change, negative = cytotoxicity": "-4.93% [at 42.5 µM]"}, {"smiles": "CCCCOC(=O)C(C)CC", "note": "(stereo not given)", "activity change, negative = cytotoxicity": "-0.328%"}, {"smiles": "CC1CCCCN1CCCOC(=O)c1ccc(OC2CCCCC2)cc1", "note": "(stereo not given)", "activity change, negative = cytotoxicity": "-12% [at 42.5 µM]"}, {"smiles": "CCC(C)c1cc([N+](=O)[O-])cc([N+](=O)[O-])c1OC(=O)OC(C)C", "note": "(stereo not given)", "Potency": "34.4 µM (active)"}, {"smiles": "O=C1c2c(O)ccc([N+](=O)[O-])c2C(=O)c2c([N+](=O)[O-])ccc(O)c21", "Potency": "13.6 µM (active)"}, {"smiles": "CC(CN(C)C)CN1c2ccccc2CCc2ccccc21", "note": "(stereo not given)", "Potency": "26.6 µM (active)"}, {"smiles": "C=C(c1ccc(C(=O)O)cc1)c1cc2c(cc1C)C(C)(C)CCC2(C)C", "activity change, negative = cytotoxicity": "4.52% [at 42.5 µM]"}, {"smiles": "C[C@H]1O[C@@H](O[C@H]2[C@@H](O)C[C@H](O[C@H]3[C@@H](O)C[C@H](O[C@H]4CC[C@@]5(C)[C@H](CC[C@@H]6[C@@H]5C[C@@H](O)[C@]5(C)[C@@H](C7=CC(=O)OC7)CC[C@]65O)C4)O[C@@H]3C)O[C@@H]2C)C[C@H](O)[C@@H]1O", "activity change, negative = cytotoxicity": "-35%"}, {"smiles": "C=CC(=C)CCC=C(C)C", "activity change, negative = cytotoxicity": "-6.46%"}, {"smiles": "Cc1c(-c2ccc(O)cc2)n(Cc2ccc(OCCN3CCCCCC3)cc2)c2ccc(O)cc12", "Potency": "23.7 µM (active)"}, {"smiles": "CCN(CC)c1ccc(N)cc1", "Potency": "15.8 µM (active)"}, {"smiles": "CNCC[C@H](Oc1cccc2ccccc12)c1cccs1", "Potency": "29.8 µM (active)"}, {"smiles": "CCCCCCCCCCCCCC[n+]1ccccc1", "Potency": "8.63 µM (active)"}, {"smiles": "CCc1ccc(O)c(C(C)(C)C)c1", "activity change, negative = cytotoxicity": "-4.94%"}, {"smiles": "O=C(O)CCn1c2c(c3ccccc31)C[C@H](NS(=O)(=O)c1ccc(F)cc1)CC2", "activity change, negative = cytotoxicity": "-1.81% [at 42.5 µM]"}, {"smiles": "COC(=O)[C@]1(C)CCC[C@@]2(C)[C@H]1CC=C1C=C(C(C)C)CC[C@@H]12", "activity change, negative = cytotoxicity": "-0.317%"}, {"smiles": "CC(=O)Nc1ccc(O)cc1", "Potency": "inactive"}, {"smiles": "CCCCCCCCCCCCOC(=O)c1cc(O)c(O)c(O)c1", "Potency": "60.9 µM (active) and 61.1 µM (active)"}, {"smiles": "CC=O", "Potency": "5.7 µM (active)"}, {"smiles": "CCN(CC)CCOc1ccc(C(O)(Cc2ccc(Cl)cc2)c2ccc(C)cc2)cc1", "note": "(stereo not given)", "Potency": "26.6 µM (active)"}, {"smiles": "CS(C)(=O)=O", "activity change, negative = cytotoxicity": "2.11%"}, {"smiles": "CCCCCCCC/C=C\\CCCCCCCC(=O)OCCOC(=O)CCCCCCC/C=C\\CCCCCCCC", "activity change, negative = cytotoxicity": "-16.1%"}, {"smiles": "CSc1ccc2c(c1)N(CCC1CCCCN1C)c1ccccc1S2", "note": "(stereo not given)", "Potency": "19.3 µM (active) and 26.6 µM (active)"}, {"smiles": "Cc1cccc(C)c1NC(=O)CN1CCN(CCCC(c2ccc(F)cc2)c2ccc(F)cc2)CC1", "Potency": "23.7 µM (active)"}]}]}
